Bioassay records: PubChem, National Center for Advancing Translational Sciences (NCATS)
In the library only some 4.2% were active in any assay of this set; here they are far more common.
Sfp PPTase inh – Sfp phosphopantetheinyl transferase inhibition. Q9F4F7. Biochemical Sfp PPTase activity, qHTS. Potency, µM, for the others: largest response in the series, negative = inhibition, most hits filed as inhibitors. hit rate 3.5% among 310,000. AID 1490;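 further: the enzyme is Sfp with the accession as filed and its product quenches rhodamine fluorescence; 0% = enzyme reaction without inhibitor and -100% = no enzyme wells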
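Compounds were incubated with enzyme (final 15 nM) for 15 min at room temperature before substrate addition started the reaction. Fluorescence at 525 nm excitation, 598 nm emission was recorded immediately and after 30 minutes.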
12-LOX inh – inhibitors of human 12S-lipoxygenase ALOX12 | purified 12hLO, xylenol orange hydroperoxide absorbance | Potency, µM (top dose mostly 108 µM), inactives show at the top dose activity change, negative = inhibition, usual class: inhibitors | hit rate 1.1% among 580,000 | AID 1671190
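Purified human 12hLO (150 nM final) in 25 mM Hepes, 0.01% Triton X-100, pH 7.0 was preincubated 15 min at room temperature with compound. Then 40 uM arachidonic acid was added, 30 min. Hydroperoxide was read by Fe-XO absorbance ratio 573/405 nm.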
PLK1 PBD inh – PLK1 (human) polo-box domain binding inhibition. Potency, µM, for the others: max response, negative = inhibition, usual class: inhibitors. hit rate 2.8% among 360,000. P53350. Plk1 PBD binding of FITC phosphopeptide, fluorescence polarization. AID 720504; further: series mostly up to about 57 µM; nearly all actives have a fitted effect of over 65% in size
VDR inh – vitamin D3 receptor (human) inhibition. AID 504847. hit rate 0.93% among 400,000. Potency, µM, without a hit: max response, negative = inhibition, usual class: inhibitors. VDR-SRC2-3 peptide fluorescence polarization, 2 h. P11473
Target sequence (P11473 whole entry, looked up): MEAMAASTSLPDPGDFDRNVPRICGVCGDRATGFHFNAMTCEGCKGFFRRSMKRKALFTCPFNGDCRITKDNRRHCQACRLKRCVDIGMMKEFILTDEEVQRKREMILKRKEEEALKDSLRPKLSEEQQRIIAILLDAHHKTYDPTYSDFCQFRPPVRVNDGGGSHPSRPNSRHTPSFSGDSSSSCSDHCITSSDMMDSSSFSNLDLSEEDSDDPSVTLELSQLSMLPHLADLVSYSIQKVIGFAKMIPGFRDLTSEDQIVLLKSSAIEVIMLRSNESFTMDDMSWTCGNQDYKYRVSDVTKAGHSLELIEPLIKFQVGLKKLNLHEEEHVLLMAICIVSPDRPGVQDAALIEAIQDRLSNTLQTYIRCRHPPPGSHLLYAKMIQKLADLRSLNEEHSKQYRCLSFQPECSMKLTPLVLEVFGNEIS
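VDR–SRC2-3 interaction, FP format. Cmpds 23 nl via pintool, brief spin, 2 h ambient incubation.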
* = called active by the depositor; i = inactive; ? = inconclusive; . = no result given; ! = not confirmed by another sample; [ ] = dose if it differs, or a comment. The call rests on the fitted dose curve; in most records, active means well fitted curve in the direction sought with a large enough effect; inconclusive means small, poorly fitted or top-dose-only effect, or another doubt; inactive means no such curve, though single readings can be large; an effect the other way counts as inactive or inconclusive. Unless noted, on the % scale 0 is the no-effect control and ±100 the full control effect; potency means the concentration at half of the fitted maximal effect.

SMILES	Sfp PPTase inh	12-LOX inh	PLK1 PBD inh	VDR inh
Cc1cc(OC(=O)c2c(F)cc(F)cc2F)nc(C)n1	22%	-6%	21µM*	10%
Cc1nc(C(=O)N2CC[C@H](n3nnc(C(N)=O)c3C(N)=O)C[C@H]2C(=O)N[C@@H](Cc2cccs2)C(N)=O)cs1	.	57%	.	.
Cc1cccc(C(=O)Nc2cccc(C(=O)N/N=C/c3ccc4c(c3)OCO4)c2)c1	29%	-61%	3%	-2%
CC(OC(=O)Cc1n[nH]c(=O)c2ccccc12)C(=O)Nc1ccc(Cl)cn1 (stereo not given)	9%	-9%	-9%	-12%
COc1ccccc1CNC(=O)CN1CCn2nc(C(C)O)cc2C1 (stereo not given)	.	29%	.	.
Cc1ccc(S(=O)(=O)Nc2cccc3ccccc23)cc1	.	.	.	15%
S=c1[nH]nc(-c2cnccn2)n1-c1ccccc1	56µM*	?	-3%	1%
O=C(Cc1ccc(Cl)cc1)N1CCC2(CC1)NC(=O)N(c1ccc(F)cc1)N2	.	2.5µM*	.	.
C=CCNC(=O)NC(=O)CN(C)CC(=O)Nc1ccccc1C(F)(F)F	.	12%	.	.
N[C@H](C(=O)O)c1ccc(O)c(C(=O)O)c1	20µM*	?	.	11%
COC(=O)c1sc2nc3c(cc2c1N)COC(C)(C)C3	?	1%	-5%	2%
CCc1ccccc1NC(=O)c1ccc2nc(N3CCOCC3)sc2c1	7%	27%	-17%	-12%
O=C(CCCCn1c(=O)c2ccccc2n(Cc2cccc(F)c2)c1=O)NCCc1ccccc1	.	-15%	.	-2%
Cc1ccccc1NC(=O)/C(=C/c1ccco1)c1ccccc1	56µM*	-5%	-19%	-7%
N[C@@H](C(=O)O)c1ccc(C(=O)O)c(C(=O)O)c1	4%	?	.	1%
CC(NO)C(C)(C)NO (stereo not given)	-28%	22µM*!	1%	25%
O=Cc1cccc2c1OCCO2	.	7.1µM*	.	.
Cc1cc(C)c(S(=O)(=O)N2CCCCC2CCNC(=O)C(=O)NC2CC2)c(C)c1 (stereo not given)	.	.	-5%	?
O=C(CCSc1nnc2scc(-c3ccccc3)n12)NCc1ccc2c(c1)OCO2	-3%	-7%	-5%	-5%
O=C(O)c1cc(Cl)c2c(c1)[C@@H]1C=CC[C@@H]1[C@H](c1ccc(S(=O)(=O)N3CCOCC3)cc1)N2	?	.	27µM*	?
CC1CC=C(c2ccccc2)C(=S)N1 (stereo not given)	?	6%	-12%	-4%
Cc1ccc(/C(=N/Nc2nc3ccccc3s2)C2=C(O)c3ccccc3C2=O)cc1	79µM*	3.5µM*	?	?
COc1cc2c(cc1OC)C1=NC(=O)CN1C(SCc1ccccc1)=N2	?	?	27µM*	-8%
CCCCN=c1scc(-c2ccc3c(c2)NC(=O)CO3)n1N=C1CCCC1	7%	?	17µM*	-13%
N/C(=N\N=C/c1ccc(F)cc1)N/N=C\c1ccc(F)cc1	-7%	-56%	-5%	-2%
SMILES	Sfp PPTase inh	12-LOX inh	PLK1 PBD inh	VDR inh
COc1cc(/C=C/C(=O)O)cc(Br)c1OC	.	-16%	.	.
Cc1ccc(OCc2cc(C(=O)N(C)Cc3cnc4ccccn34)no2)cc1C	3%	6%	21µM*	?
CC(=O)N1c2ccc(S(=O)(=O)N3CCCCC3)cc2CC1C(=O)Nc1ccc(F)cc1C (stereo not given)	15%	5%	27µM*	?
O=C(CCCc1ccccc1)N1CCN(C2CCCCC2)CC1	8%	22%	-10%	-6%
O=C(O)c1cc(N/N=C/c2cccnc2)ccc1Cl	1%	-28%	-6%	9%
COc1cccc(N2CC(C(=O)Nc3nnc(SCC(=O)c4ccccc4)s3)CC2=O)c1 (stereo not given)	79µM*	4%	-14%	4%
CCNC(=S)NNc1nc(N2CCOCC2)nc(N2CCOCC2)n1	14µM*	?	-9%	-26%
CNC(=O)CCCc1nc(-c2ccccc2Cl)no1	5%	26%	24µM*	-8%
Cc1cc(C)nc(OC(=O)c2c(Cl)cc(Cl)cc2Cl)n1	8%	-23%	-4%	-20%
Clc1ccc(Cc2noc(Cc3ccccc3)n2)cc1Cl	2%	-4%	-3%	16%
O=C1CC2(CCN(Cc3ccc(C(F)(F)F)cc3)C2)Nc2ccccc2N1 (stereo not given)	.	2%[6.33 µM]	.	.
O=C(NCCc1c[nH]c2ccccc12)/C(=C\c1cccs1)NC(=O)c1ccccc1	-2%	-14%	27µM*	-5%
